From PubChem
Hits are enriched below; roughly 12% of the tested compounds scored in any of these assays.
JMJD2A Tudor inh – blocks the human JMJD2A Tudor domain | O75164 | AlphaScreen JMJD2A-Tudor / H3K4me3 peptide binding | Potency, µM (highest dose often 114 µM), for inactives: at the top dose activity change, negative = inhibition, usual class: inhibitors | 390,000 compounds, 4.4% hits | AID 504339; also: potency is read from the fitted curve at half-maximal effect; % is scaled to controls: 0 for no effect and ±100 for the full control effect; nearly all actives have a fitted effect of over 50% in size
HP1b chromo inh – HP1-beta chromodomain-methylated histone interaction inhibition; AID 540317; 390,000 compounds, 0.56% hits; Potency, µM (highest dose often 114 µM), for inactives: top-dose activity change, negative = inhibition, hits mostly inhibitors; AlphaScreen HP1-beta / biotin-H3K9me3 peptide binding; also: potency is read from the fitted curve at half-maximal effect; nearly all actives have a fitted effect of over 70% in size
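Compound inhibition of the preformed complex between 50 nM HP1-beta and 50 nM biotinylated H3K9me3 peptide was read by AlphaScreen. Buffer was PBS pH 7.4 with 0.01% Tween-20. Incubations ran 30 min at room temperature, with 10 ug/mL donor/acceptor beads.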
PI5P4K alpha inh – PI5P4K alpha (human) kinase inhibition; P48426; max response, %; PI5P4Kalpha enzyme, ADP-Glo luminescence, 60 min; hits give low values; 330,000 compounds, 1.2% hits; active = max response of -50% or lower; inconclusive = between -30% and -50%; inactive = -30% or higher; also: value at the top dose of about 77 µM; % is scaled to controls: 0 for no effect and ±100 for the full control effect
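Enzyme plus substrate dispensed, test compounds pinned in, then ATP (5 microM final) added. After 60 min at RT, ADP-Glo reagent 1 for 45 min and reagent 2 for 30 min preceded luminescence imaging.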
G9a block – blocks human histone lysine methyltransferase G9a. Potency, µM (doses to about 102 µM), inactives show at the top dose activity, negative = inhibition, usual class: inhibitors. 350,000 compounds, 8.8% hits. G9a H3K9 monomethylation, AlphaScreen, 2 h. Q96KQ7; also: potency is read from the fitted curve at half-maximal effect; % is scaled to controls: 0 for no effect and ±100 for the full control effect; nearly all actives have a fitted effect of over 75% in size
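Readings reflect AlphaScreen signal from monomethyl-H3K9 antibody detection. HMT at 20 nM; substrate b-H3K9 500 nM; cofactor SAM 20 uM; 2 h RT reaction; compounds tested as titrations in qHTS with 15 min preincubation.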
PLK1 PBD inh – PLK1 (human) polo-box domain binding inhibition. Potency, µM, without a hit: max response, negative = inhibition, usual class: inhibitors. P53350. Plk1 PBD binding of FITC phosphopeptide, fluorescence polarization. 360,000 compounds, 2.8% hits; also: potency is read from the fitted curve at half-maximal effect; series mostly up to about 57 µM; % is scaled to controls: 0 for no effect and ±100 for the full control effect; nearly all actives have a fitted effect of over 65% in size
BAZ2B block – blocks human BAZ2B. Potency, µM (series often up to 114 µM), for inactives: at the highest dose activity change, negative = inhibition, usual class: inhibitors. AlphaScreen BAZ2B-H3K14Ac peptide displacement. 360,000 compounds, 4.4% hits. AID 504333. Q9UIF8; also: potency is read from the fitted curve at half-maximal effect; % is scaled to controls: 0 for no effect and ±100 for the full control effect; nearly all actives have a fitted effect of over 60% in size
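Compounds, titrated to a top concentration of 110 uM, were incubated 30 min at room temperature with preformed BAZ2B/acetyl-K14 H3 peptide complex (50 nM each). Proximity signal was measured by AlphaScreen after 20 min with beads.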
Starred values were filed as active, the others as inactive; ? = inconclusive; nt = no result shown; [ ] = another dose, or the depositor's remark. Unless noted, calls follow the shape of the dose curve; as a rule, active = well fitted curve in the direction sought with a large enough effect; inconclusive = small, poorly fitted or top-dose-only effect, or another doubt; inactive = no such curve, though single readings can be large; an effect the other way counts as inactive or inconclusive.

SMILES	JMJD2A Tudor inh	HP1b chromo inh	PI5P4K alpha inh	G9a block	PLK1 PBD inh	BAZ2B block
COc1cc(C(=O)NNC(=S)Nc2ccc(S(N)(=O)=O)cc2)cc(OC)c1OC	-5%[11.4 µM]	-10%	7	8.9µM*	6.7µM*	-23%
CC(=O)NC(=S)Nc1ccc(NC(=S)NC(=O)c2cccs2)cc1	-29%	35%	-1	nt	-12%	-6%
COc1ccc(C(C)=O)cc1CN1CCCCC1	-3%	26%	0	?	3%	39%
O=C(CSc1nnnn1-c1ccc(F)cc1)NC1CCCCC1	79µM*	?	-4	-13%[12.7 µM]	27µM*	5%
COC(=O)CCCC1=CC2=CC(=O)C(C)(OC(=O)c3cccs3)C(=O)C2=CN1CCc1ccccn1 (configuration not stated)	-22%	21%	-22	11%[59 µM]	-15%	-30%
O=C(O)c1ccc2cccc(O)c2n1	-6%	33%	3	nt	3%	?
Cc1ccc(NC(=O)CCc2c(C)nc3ncnn3c2C)cc1	8%	36%	-3	25%[59 µM]	0%	7%
O=C(O)C1CC=CC2CCN(C3CC3)C(=O)C21 (configuration not stated)	-21%	35%	nt	nt	nt	nt
COc1ccc(OC)c(NC(=O)c2cc3sccc3n2C)c1	?	-11%	nt	50µM*	-12%	?
COC(=O)c1cc(NC(=O)c2cc3sccc3n2Cc2ccc(Cl)cc2)cc(C(=O)OC)c1	-29%	18%	nt	-28%[59 µM]	nt	-20%
CCN(CC)C(=O)C1CCCN(Cc2ccc3c(c2)OCO3)C1 (configuration not stated)	7.1µM*	-58%	-5	8.9µM*	1%	?
C=CCNC(=O)CN1CCN(C(c2ccccc2)c2ccccc2)CC1	20µM*	?	-5	11µM*	-5%	50µM*
N=C1/C(=C/c2ccc(Br)o2)C(=O)N=C2SC(CC(=O)N3CCCC3)=NN12	?	10%	?	?	?	50µM*
Cc1ccc(C(=O)NNC(=O)c2ccoc2C)s1	0%	28%	-1	-26%	3%	7%
COc1ccc(N2C(=O)CC(Sc3nc4ccccc4s3)C2=O)cc1 (configuration not stated)	-3%	41%	-18	25µM*	-15%	-21%
CC(=O)Nc1ccc(C(=O)Nc2nc(-c3cccnc3)cs2)cc1	-18%	29%	-26	4µM*	13µM*	-28%
Cc1cccc(CN2[C@@H](CC(C)C)COCCS2(=O)=O)c1	-1%	55%	1	nt	-5%	nt
COC(=O)C=C1CCC2C3CC(F)C4(O)CC(=O)CCC4(C)C3C(=O)CC12C (configuration not stated)	-1%	9%[57 µM]	0	nt	4%	nt
O=C(NCC(=O)N1CCN(c2cccc(Cl)c2)CC1)c1ccc(Br)o1	-11%	18%	-4	12%	-1%	0%
O=C(O)c1ccccc1C(=O)Nc1ccccc1	-1%	39%	nt	-29%[12.7 µM]	0%	4%
C/C(=N/NC(=O)c1cc(-c2ccccc2)nc2c(Cl)cccc12)c1cccnc1	-16%	29%	11	nt	-7%	-10%
O=C(Nc1ccccc1C(=O)Nc1ccccc1)c1ccco1	-10%	-19%	-1	12%	-3%	-2%
COc1ccc(NC(=O)c2cc(=O)c3ccccc3o2)cc1Cl	-22%	26%	-10	56µM*	-15%	-34%
Cn1c(=O)c(N)c2c3c(c(Br)ccc31)C(=O)c1ccccc1-2	-34%	12%[57 µM]	2	4.5µM*	0.6µM*	-33%
COc1ccc(-c2cc(=O)n(-c3ccc([N+](=O)[O-])cc3)[nH]2)cc1	56µM*	?	-28	10µM*	-4%	40µM*
SMILES	JMJD2A Tudor inh	HP1b chromo inh	PI5P4K alpha inh	G9a block	PLK1 PBD inh	BAZ2B block
O=S(=O)(NN1CCOCC1)c1cc(Cl)cc(Cl)c1O	-19%	15%	4	30%	15µM*	4%
COc1ccc(-c2cn3nc(SCC(=O)Nc4ccccc4F)ccc3n2)cc1	2%	27%[57 µM]	nt	11%[59 µM]	nt	-6%
O=C(c1cccnc1)N1CCN(CCCc2ccccc2)CC1	5µM*	56µM*	nt	?	3%	nt
CCOc1ccc2cc(C(=O)NCc3ccccc3)c(=N)oc2c1	-9%	9%	1	2%	4%	0%
O=C(NCc1ccco1)c1ccc(S(=O)(=O)N2CCCCC2)cc1	-10%	29%	-2	-1%	-3%	-11%
NS(=O)(=O)c1ccc(NC(=S)N2CCC(O)CC2)cc1	7%	12%	5	40µM*	?	2%
Cc1cccc(NC(=O)CSc2ncnc3nc[nH]c23)c1C	-30%	33%	nt	45µM*	-1%	-34%
COc1ccc(NS(=O)(=O)c2ccc3c(c2)n(C)c(=O)c(=O)n3C)cc1Cl	-14%	26%	nt	-4%[59 µM]	nt	nt
Cc1cc(C)c2oc(-c3ccc(C)c(NC(=O)/C=C/c4ccco4)c3)nc2c1	56µM*	?	nt	10µM*	nt	?
N#Cc1nc(Nc2cc(F)cc(F)c2)c2ncn(C3CCCC3)c2n1	-3%	nt	nt	nt	nt	nt
Cc1nc2c(c(C)nn2-c2ccccc2)c(C)c1CCC(=O)Nc1ccc(F)cc1	0%	44%	nt	14%[59 µM]	nt	-12%
CCCn1c(=O)c2[nH]c(-c3ccccc3)nc2n(CCC)c1=O	nt	nt	nt	26%[59 µM]	nt	nt
C/C(=N\NC(=O)CSCc1ccccc1Cl)c1cc(O)ccc1O	?	?	-2	nt	-2%	40µM*
O=C(Nc1cccc(C(F)(F)F)c1)Oc1ccc(Cl)c2cccnc12	40µM*	3%[57 µM]	18	132%	-8%	18µM*
Cn1cccc1C(=O)N1CCC2(CC1)CN(C(=O)Nc1ccccc1)C2	nt	nt	nt	-4%[12.7 µM]	nt	nt
N#CC1=C(N)Oc2c(ccc3cccnc23)C1c1ccccc1 (configuration not stated)	-26%	21%	-23	6%[59 µM]	-1%	-28%
CCc1ccc(-n2nc(C)c3c(C(=O)Nc4ccc(Cl)cc4)cc(C)nc32)cc1	-14%	21%	nt	0%[59 µM]	nt	-6%[57.1 µM]
Cc1cc(NC(=O)COc2ccccc2C)ccc1NC(=O)c1cccs1	-10%	9%	5	79µM*	-3%	7%
CCOc1ccc(-c2ccc(SCC(=O)NCC3CCCO3)nn2)cc1 (configuration not stated)	-6%	23%	0	-3%	-8%	-19%
CCOc1ccccc1NC1c2ccccc2C(=O)N1Cc1ccco1 (configuration not stated)	?	-8%	0	45µM*	-5%	?
